Assay results reported in the supplement of paper PMC6555819.

Experiments:
Assay in all cases: PBM binding z-score (relative to random genomic background probes); higher = stronger binding; sequences stand for … in GC…GCGATTGACAGCGTAGAATGAAGG
[1] = tested on: PPARg:RXRa DBDmut IVT, anti-RXR (DBD mutation: RXRa K156A/R161A, NR concentration 270 nM, RXRa partner concentration 90 nM)
In short: (§1)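 Regression normalization was applied to scanned fluorescence from custom Agilent 4×180K protein-binding microarrays. Before scanning, arrays were incubated 1 h with ligand-free nuclear receptor dimers, and binding was detected with antibodies against each partner (one per run). Binding z-scores use the random background probes as reference.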

[2] = tested on: PPARg:RXRa IVT, anti-PPARg (NR concentration 270 nM, RXRa partner concentration 90 nM)
In short: as §1

[3] = tested on: PPARg DBDmut:RXRa IVT, anti-PPARg (DBD mutation: PPARg1 K132A/R137A, NR concentration 270 nM, RXRa partner concentration 90 nM)
In short: as §1

[4] = tested on: PPARg DBDmut IVT, anti-PPARg (DBD mutation: PPARg1 K132A/R137A, NR concentration 270 nM)
In short: as §1

[5] = tested on: PPARg homodimer (NR concentration 180 nM)
In short: as §1

[6] = tested on: PXR:RXRa (NR concentration 270 nM, RXRa partner concentration 90 nM)
In short: as §1

[7] = tested on: PXR homodimer (NR concentration 270 nM)
In short: as §1

[8] = tested on: RARa:RXR (NR concentration 270 nM, RXRa partner concentration 90 nM)
In short: as §1

[9] = tested on: RARa homodimer (NR concentration 270 nM)
In short: as §1

[10] = tested on: RARb:RXRa (NR concentration 270 nM, RXRa partner concentration 90 nM)
In short: as §1

Sequence | PBM binding z-score [1] | PBM binding z-score [2] | PBM binding z-score [3] | PBM binding z-score [4] | PBM binding z-score [5] | PBM binding z-score [6] | PBM binding z-score [7] | PBM binding z-score [8] | PBM binding z-score [9] | PBM binding z-score [10]
AGAATGCGGTTACCAAAGATCAGGGAAACGCTTG | -0.0849 | -0.0394 | -0.888 | -0.42 | -0.659 | -0.382 | -0.939 | -0.221 | -0.366 | 0.18
CGTCCAAGGTCAGAGAGGTCAGTGCATGCCGAGT | 3.03 | 3.39 | -0.458 | -1.04 | 4.89 | 5.91 | 11.5 | 5.08 | 1.45 | 5.17
TCTAGTTGGTCTCGGAGGTCACACACGACGGGTA | 1.7 | 2.32 | 1.38 | 1.29 | 2.19 | 4.11 | 0.901 | 4.22 | 0.998 | 3.35
GGAACGAGGGAAAGTTGATAGCAGAGTTTGATGG | 0.0988 | -0.37 | -0.287 | -0.305 | 0.398 | -0.176 | 0.056 | -0.338 | -0.00431 | -0.247
ATCTCTAGGTAAAGATAGTTCCGTGAATGCAAAT | 1.2 | 1.52 | 1.55 | 0.949 | 0.486 | -0.0332 | 0.339 | 0.23 | 0.96 | -0.0284
CCTGCTAGGTCAATGCTCAGCTAAAGCAGCTCGC | 4.63 | 3.35 | 0.0583 | -0.86 | 0.329 | 0.498 | -0.943 | 1.19 | -0.48 | 3.61
TCTTGTAGATCAAGCAGGTCAAGAAAGCCTGAGT | 1.73 | 1.75 | 0.414 | -0.0194 | 0.82 | 1.7 | 0.497 | 1.91 | 0.192 | 1.79
TCTAATTGGTCAAAGGTCACACACTCGAAATGCG | 3.57 | 6.22 | 4.31 | 4.82 | 12.2 | 6.35 | 1.5 | 7.91 | 5.86 | 5.27
GTACCAAGGTGAATAGGTCGCTGATGAGTAGGCG | 1.89 | 2.89 | -0.721 | -0.6 | 0.508 | 0.271 | -0.637 | 1.34 | -0.0761 | 2.07
ATCTCTAGGTAACAAGTTCAGCGAAAGAGAGGAC | 3.7 | 2.88 | 1.31 | 2.15 | 1.32 | 1.9 | 1.83 | 1.15 | 1.27 | 1.81
CGTCAAAGTTCAACTAAGGTAACGTACAGCACGC | 0.621 | 2.54 | 0.979 | 0.528 | 3.88 | 5.9 | 4.77 | 4.72 | 2.23 | 5.42
CCTTACGGGTCAAGGTTAGAGCACGGGTGGTACG | 1.69 | 3.34 | 0.826 | 0.266 | 2.42 | 3.08 | -0.133 | 3.92 | 0.744 | 4.13
ATCGAAAGGTCGAAGGTGAGTAGACCCACCCGAA | -0.178 | 1.89 | -0.438 | 0.456 | 1.74 | 2.69 | 0.121 | 4.23 | 0.557 | 3.83
ATCTCTAGGTAAAGCTCAGTGAAAGATCGATAGA | 2.67 | 1.38 | 0.778 | 0.893 | 0.544 | -0.131 | 0.14 | 0.258 | 0.432 | 0.0103
GATACAGGGTCAAGTCCAGAGTACGCGTATTGAT | 3.07 | 4.1 | 1.84 | 0.844 | 4.21 | 4.36 | 0.54 | 5.16 | 1.38 | 4.64
ATCGAAAGGTCGAGGTGACTATAGAGAAAGGGAA | 0.438 | 2.86 | 1.24 | 0.771 | 1.35 | 2.56 | 0.185 | 3.53 | 0.636 | 4.21
TCTCGGACGACACGAAAGGTCAGAGCTCGACATC | 1.5 | 1.09 | -0.234 | 0.0466 | 3.29 | 3.8 | 0.286 | 4.66 | 2.43 | 3.86
CCGAGTAAGTTATGGGGCATTCAGGCAACGGTGA | 0.876 | 0.12 | 0.0533 | -0.856 | 0.399 | -0.507 | -0.558 | -0.445 | -0.0178 | -0.111
CGTCCAAGGTCATTGCTAGGTCAGTGAAAGCATT | 3.23 | 4.03 | -0.074 | -0.854 | 4.11 | 5.16 | 2.4 | 5.71 | 0.612 | 5.04
ACAGACAGGTGATGAAGGTAACACAGGCTATCAT | 0.127 | 0.744 | 0.824 | 0.414 | 0.26 | -0.00388 | 0.386 | 0.0316 | 0.746 | 0.493
GCTAGCAGGCCATTTGGGGCACTCAATGACGGGC | 1.12 | 0.8 | -0.58 | -1.74 | -0.698 | -0.594 | -0.802 | -0.159 | -1.06 | 0.199
ATATGTAGGTTAGCTGGGGTGATTCAGACTAGGC | 6.78 | 5.76 | 1.88 | 1.63 | 1 | 1.55 | 0.409 | 1.31 | 1.29 | 1.07
CCGACTGGGGCAAAGGTGACCATACTCAGTACGA | 5.54 | 5.24 | 0.207 | -0.959 | 1.34 | 0.701 | -0.655 | 1.65 | -0.317 | 1.62
CCTATTAGTTGACCATAATGGCAACCGAAGCTCG | 0.772 | 0.551 | 0.742 | 1.21 | 2 | 0.599 | 1.05 | 0.673 | 2.52 | 0.621
